Potency data for two molecules are collected here from PubChem BioAssay AID1671187 (National Center for Advancing Translational Sciences (NCATS), 2021).

The list shows a part of the results. Inconclusive results are not listed. Activity calls are given as the source filed them. Calls come from the whole dose curve; as a rule, active = well fitted inhibition curve with a large enough effect; inconclusive = small, poorly fitted or top-dose-only effect; inactive = flat fitted curve, though single readings scatter.

The target in this experiment is Alanine aminotransferase 2 (Homo sapiens) (UniProt Q8TD30). Briefly: Confirmatory qHTS assay for inhibitors of Glutamate pyruvate transaminase 2 (GPT2). The settings on record: GPT2 enzyme, coupled Amplex Red pyruvate fluorescence. The protocol: Assay Provider: Zhenghe John Wang Ph.D. Case Western Reserve University, Cleveland OH Glutamate pyruvate transaminase 2 (GPT2) catalyzes the reversible transamination of glutamate and pyruvate to provide a-ketoglutarate and alanine. We have optimized an assay for GPT2 enzymatic activity that couples pyruvate formation to detection of fluorescence using an established pyruvate oxidase/horseradish peroxidase / Amplex Red system. Screening conditions were 250uM a-KG, 2mM L-alanine, and 0.006 ng/uL GPT2 in 4 uL of solution; 2 uL of Amplex reaction mix (outlined below) were added so that final concentrations of Amplex reagents in 6 uL were 0.2mM ThPP, 0.2U/mL PO, 1 U/mL HRP, and 15 uM Amplex.
Alanine aminotransferase 2 (Homo sapiens), sequence (Q8TD30 whole entry, looked up): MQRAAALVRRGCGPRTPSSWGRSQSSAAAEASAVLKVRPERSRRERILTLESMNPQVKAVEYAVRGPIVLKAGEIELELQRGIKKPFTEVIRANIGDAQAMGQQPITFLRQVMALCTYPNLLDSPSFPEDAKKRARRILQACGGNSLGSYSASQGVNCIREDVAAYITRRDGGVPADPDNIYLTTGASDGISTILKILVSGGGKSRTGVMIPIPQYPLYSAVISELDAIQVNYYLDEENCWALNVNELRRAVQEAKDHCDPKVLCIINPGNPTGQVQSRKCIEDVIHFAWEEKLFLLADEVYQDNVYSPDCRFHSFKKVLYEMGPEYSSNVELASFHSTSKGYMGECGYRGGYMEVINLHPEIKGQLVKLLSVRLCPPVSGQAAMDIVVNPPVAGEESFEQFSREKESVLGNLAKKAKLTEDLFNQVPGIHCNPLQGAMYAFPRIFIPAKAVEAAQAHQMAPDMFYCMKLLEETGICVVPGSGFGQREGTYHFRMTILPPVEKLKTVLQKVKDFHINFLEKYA
NOTE: The volume of GPT2 in the system depended on the activity of it. The activity could be different in every batch. Batch testing the GPT2 activity was done prior to the assay. Full plate assay with automation as the following protocol: 1. Dispense 2ul of GPT2 enzyme (0.012 ng/ul) into columns 3-48, 2ul of GPT2 buffer (ddH2O with 110mM KCl, 10mM NaCl, 2mM MgCl2, 20mM HEPEs, 0.01% tween-20, 0.1% BSA, 5mM DTT ) into columns 1-2 as a positive control. 2. […] Read at Tecan: Excitation filter 560(10) nm, Emission filter 590 (10) nm Reagents preparation: 1. […]
On the technique in general: Quantitative high-throughput screening tests each substance at several concentrations.
Regarding `CNC(=O)c1ccccc1Nc1nc(Nc2ccc(N3CCOCC3)cc2OC)ncc1Cl`, the Potency was 1.72 µM (active). For `CN1CCOc2c(C(=O)NCCN3CCNC3=O)cc(Nc3cccnc3)cc21` the value was 4.98 µM (active).
